# Source: the supplement of paper PMC8728848
# Shown is part of a subset that was picked to be rich in the strongest signals.
# Key:
# Assay in all cases: glycan array binding signal (z-score within array); higher = stronger binding
# Settings in all cases: glycan notation: IUPAC condensed, linker removed
# [1] = molecular target: Gal(b1-4)GlcNAc(b1-3)GalNAc
# How it was run: (§1)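 Arrays were curated from the Consortium for Functional Glycomics database, 3228 in total, and kept only where the protein sequence was available. Binding is expressed as a within-array Z-score. This score was averaged across arrays of the same protein sequence at different concentrations or buffers and across linkers, and negative values can be read as non-binding.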
# [2] = molecular target: Gal(b1-4)GlcNAc(b1-6)[Gal(b1-4)GlcNAc(b1-3)]GalNAc
# How it was run: as §1
# Gal3S4S(b1-4)GlcNAc = molecular target: Gal3S4S(b1-4)GlcNAc
# How it was run: as §1
# Gal4S(b1-4)GlcNAc = molecular target: Gal4S(b1-4)GlcNAc
# How it was run: as §1
# GalNAc(a1-3)GalNAc = molecular target: GalNAc(a1-3)GalNAc
# How it was run: as §1
# [3] = molecular target: GalNAc(b1-3)Gal(a1-4)Gal(b1-4)GlcNAc(b1-3)Gal(b1-4)Glc
# How it was run: as §1
# GalNAc(b1-3)GalNAc = molecular target: GalNAc(b1-3)GalNAc
# How it was run: as §1
# GalNAc(b1-3)GlcNAc = molecular target: GalNAc(b1-3)GlcNAc
# How it was run: as §1
# GalNAc3S(b1-4)GlcNAc3S = molecular target: GalNAc3S(b1-4)GlcNAc3S
# How it was run: as §1
# [4] = molecular target: GlcNAc(a1-6)Gal(b1-4)GlcNAc
# How it was run: as §1
# [5] = molecular target: GlcNAc(b1-3)Gal(b1-4)GlcNAc(b1-2)[GlcNAc(b1-3)Gal(b1-4)GlcNAc(b1-6)]Man(a1-6)[GlcNAc(b1-3)Gal(b1-4)GlcNAc(b1-2)Man(a1-3)]Man(b1-4)GlcNAc(b1-4)GlcNAc
# How it was run: as §1
# [6] = molecular target: GlcNAc(b1-3)Gal(b1-4)GlcNAc(b1-3)Gal(b1-4)GlcNAc(b1-3)Gal(b1-4)GlcNAc(b1-2)Man(a1-3)[GlcNAc(b1-3)Gal(b1-4)GlcNAc(b1-3)Gal(b1-4)GlcNAc(b1-3)Gal(b1-4)GlcNAc(b1-2)Man(a1-6)]Man(b1-4)GlcNAc(b1-4)GlcNAc
# How it was run: as §1
# [7] = molecular target: GlcNAc(b1-3)[GlcNAc(b1-6)]GalNAc
# How it was run: as §1
# Kdn(a2-3)Gal(b1-3)GalNAc = molecular target: Kdn(a2-3)Gal(b1-3)GalNAc
# How it was run: as §1
# Kdn(a2-3)Gal(b1-4)Glc = molecular target: Kdn(a2-3)Gal(b1-4)Glc
# How it was run: as §1
# [8] = molecular target: Man(a1-3)[Man(a1-6)]Man(a1-6)[Man(a1-3)]Man(b1-4)GlcNAc(b1-4)GlcNAc
# How it was run: as §1
# [9] = molecular target: Neu5Ac(a2-3)Gal(b1-3)GalNAc(b1-3)Gal(a1-4)Gal(b1-4)Glc
# How it was run: as §1
# [10] = molecular target: Neu5Ac(a2-3)Gal(b1-3)GlcNAc
# How it was run: as §1
# [11] = molecular target: Neu5Ac(a2-3)Gal(b1-3)GlcNAc(b1-2)Man
# How it was run: as §1
# [12] = molecular target: Neu5Ac(a2-3)Gal(b1-3)GlcNAc(b1-2)Man(a1-3)[GlcNAc(b1-4)][Neu5Ac(a2-3)Gal(b1-3)GlcNAc(b1-2)Man(a1-6)]Man(b1-4)GlcNAc(b1-4)GlcNAc
# How it was run: as §1
# [13] = molecular target: Neu5Ac(a2-3)Gal(b1-4)GlcNAc(b1-2)Man(a1-3)[Neu5Ac(a2-3)Gal(b1-4)GlcNAc(b1-2)Man(a1-6)]Man(b1-4)GlcNAc(b1-4)[Fuc(a1-6)]GlcNAc
# How it was run: as §1
# [14] = molecular target: Neu5Ac(a2-6)Gal(b1-4)GlcNAc(b1-2)Man(a1-3)[Neu5Ac(a2-6)Gal(b1-4)GlcNAc(b1-2)Man(a1-6)]Man(b1-4)GlcNAc(b1-4)[Fuc(a1-6)]GlcNAc
# How it was run: as §1
# [15] = molecular target: Neu5Ac(a2-6)Gal(b1-4)GlcNAc(b1-2)[Neu5Ac(a2-6)Gal(b1-4)GlcNAc(b1-4)]Man(a1-3)[GlcNAc(b1-4)][Neu5Ac(a2-6)Gal(b1-4)GlcNAc(b1-4)Man(a1-6)]Man(b1-4)GlcNAc(b1-4)GlcNAc
# How it was run: as §1
# [16] = molecular target: Neu5Ac(a2-6)Gal(b1-4)GlcNAc(b1-3)Gal(b1-4)[Fuc(a1-3)]GlcNAc(b1-3)Gal(b1-4)[Fuc(a1-3)]GlcNAc
# How it was run: as §1
# [17] = molecular target: Neu5Ac(a2-6)Gal(b1-4)GlcNAc(b1-3)GalNAc
# How it was run: as §1
# [18] = molecular target: Neu5Ac(a2-8)Neu5Ac(a2-3)Gal(b1-3)GalNAc(b1-4)[Neu5Ac(a2-8)Neu5Ac(a2-3)]Gal(b1-4)Glc
# How it was run: as §1
# [19] = molecular target: Neu5Gc(a2-8)Neu5Gc(a2-3)Gal(b1-4)GlcNAc
# How it was run: as §1
binder,measurement,setting,value
GS7807G-bfa-506-18-506 (Bacteroides fragilis) (protein) ASCDKFDEINTDPDATTKVTSSLLATGLLLDITSSSASKSFIYDELLAKQMAWGESMEDYQYNVFGRSGFGGYTTLINAQKMVESVSDDNVNAYDGLAHFIKAYKIFYMSMEMGDLPYEEALQGELGLVRPKYNTQKEVMNFILSDLETAYELFSTAKDFDGDPILGGSISKWKKATTAFQLKVLMHLSKKESDADLKVKERFARIVASGSLMESNEDNLQMKYADKANTVYPFHNTNTKHAGYAMLSTMLIDKFKATGDIRMFYYAKPAKAKLNEGVTADSWDAYIGTDPSLPFEQIEKAYATEQYSGFNARYTDYPSGEPVVRLGYAEQNFILAEAAVRGWISGDASAYYKKAIRAHMEFIASNTPDEEVYHHGHPITEEAIAAFLETPAIQLSGEKEEDIEKILTQRYLASFMQHPYDVYYDYRRTGYPVLPINPATNRNTMNDRLPMRWMYPKSESDYNLEHQNEALERQFGGVDDVNKLMWILQ,glycan array binding signal (z-score),[1],-0.443
same,glycan array binding signal (z-score),[2],1.86
same,glycan array binding signal (z-score),Gal3S4S(b1-4)GlcNAc,-0.454
same,glycan array binding signal (z-score),Gal4S(b1-4)GlcNAc,-0.273
same,glycan array binding signal (z-score),GalNAc(a1-3)GalNAc,-0.209
same,glycan array binding signal (z-score),[3],-0.567
same,glycan array binding signal (z-score),GalNAc(b1-3)GalNAc,-0.744
same,glycan array binding signal (z-score),GalNAc(b1-3)GlcNAc,0.616
same,glycan array binding signal (z-score),GalNAc3S(b1-4)GlcNAc3S,-0.726
same,glycan array binding signal (z-score),[4],-0.271
same,glycan array binding signal (z-score),[5],0.698
same,glycan array binding signal (z-score),[6],0.543
same,glycan array binding signal (z-score),[7],-0.871
same,glycan array binding signal (z-score),Kdn(a2-3)Gal(b1-3)GalNAc,-0.399
same,glycan array binding signal (z-score),Kdn(a2-3)Gal(b1-4)Glc,-0.306
same,glycan array binding signal (z-score),[8],3.61
same,glycan array binding signal (z-score),[9],-0.786
same,glycan array binding signal (z-score),[10],-0.636
same,glycan array binding signal (z-score),[11],2.81
same,glycan array binding signal (z-score),[12],-0.528
same,glycan array binding signal (z-score),[13],-0.269
same,glycan array binding signal (z-score),[14],4.41
same,glycan array binding signal (z-score),[15],-0.864
same,glycan array binding signal (z-score),[16],-0.153
same,glycan array binding signal (z-score),[17],2.85
same,glycan array binding signal (z-score),[18],0.197
same,glycan array binding signal (z-score),[19],-0.712
